Assay results taken from PubChem BioAssay (EPA / NIEHS).
The source made the active and inactive calls. The calls were made as follows: active = hit-call score of the fitted dose curve at least 0.9, where 1 is the maximum; inactive = score below 0.9.

Columns and labels:
[1] = BSK_hDFCGF_SRB: Viability Assessment in the BioMAP Diversity Plus: hDFCGF Assay (AID 2283061); conditions: primary human foreskin fibroblasts;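 also: cells exposed to compound for 24 h before the read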
Summary of the method: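 Viability was read as total protein: after 10% TCA fixation, wells were stained with 0.1% sulforhodamine B and read at 560 nm. Primary human foreskin fibroblasts were dosed for 24 h, with bidirectional fitting versus DMSO.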

[2] = read-out: TIMP metallopeptidase inhibitor 1 (TIMP1), TIMP1 (gene 7076); experiment: BSK_hDFCGF_TIMP1: BioMAP Diversity Plus: hDFCGF Assay for TIMP metallopeptidase inhibitor 1 (TIMP1) Biomarker Activity (AID 2283062); conditions: primary human foreskin fibroblasts; actives raise or lower the signal
Summary of the method: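 TIMP-1 measured by ELISA 24 h after chemical dosing of primary human skin fibroblasts, with gain or loss fitted relative to DMSO. Parallel SRB staining (560 nm) monitored overt cytotoxicity.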

[3] = read-out: Monokine induced gamma interferon (MIG), CXCL9 (gene 4283); experiment: BSK_hDFCGF_MIG: BioMAP Diversity Plus: hDFCGF Assay for Monokine induced gamma interferon (MIG) Biomarker Activity (AID 2283063); conditions: primary human foreskin fibroblasts; actives raise or lower the signal
Summary of the method: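 Human primary foreskin fibroblasts in the hDFCGF system, exposed to test chemical for 24 h; MIG measured by ELISA. Bidirectional curve fitting against DMSO negative control as activity baseline.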

[4] = read-out: Matrix Metallopeptidase 1 (MMP1), MMP1 (gene 4312); experiment: BSK_hDFCGF_MMP1: BioMAP Diversity Plus: hDFCGF Assay for Matrix Metallopeptidase 1 (MMP1) Biomarker Activity (AID 2283064); conditions: primary human foreskin fibroblasts; actives raise or lower the signal
Summary of the method: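 ELISA read-out of MMP1 from human foreskin fibroblasts (primary skin cells), 24 h post-dose. Gain or loss of signal was fitted bidirectionally versus DMSO negative control; cytotoxicity was checked by SRB in parallel cultures.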

[5] = read-out: Vascular cell adhesion molecule 1 (VCAM1), VCAM1 (gene 7412); experiment: BSK_hDFCGF_VCAM1: BioMAP Diversity Plus: hDFCGF Assay for Vascular cell adhesion molecule 1 (VCAM1) Biomarker Activity (AID 2283065); conditions: primary human foreskin fibroblasts; actives raise or lower the signal;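 as to AC50: VCAM-1 protein level quantified by ELISA after 24 h chemical exposure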
Summary of the method: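 ELISA readout of VCAM-1 on human dermal fibroblast primary cultures, 24 h after chemical exposure. Gain or loss of signal fitted in both directions against DMSO baseline.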

[6] = read-out: Intercellular Adhesion Molecule 1 (ICAM1), ICAM1 (gene 3383); experiment: BSK_KF3CT_ICAM1: BioMAP Diversity Plus: KF3CT Assay for Intercellular Adhesion Molecule 1 (ICAM1) Biomarker Activity (AID 2283067); conditions: primary human keratinocytes with fibroblasts; actives raise or lower the signal
Summary of the method: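 Cell-surface ICAM-1 was measured by ELISA 24 h after dosing primary human skin keratinocytes co-cultured with fibroblasts. Parallel SRB staining tracked overt cytotoxicity. Gain or loss of signal was fitted relative to DMSO.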

[7] = read-out: Interferon-gamma inducible Protein 10 (IP10), CXCL10 (gene 3627); experiment: BSK_KF3CT_IP10: BioMAP Diversity Plus: KF3CT Assay for Interferon-gamma inducible Protein 10 (IP10) Biomarker Activity (AID 2283068); conditions: primary human keratinocytes with fibroblasts; actives raise or lower the signal
Summary of the method: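 In a primary skin co-culture of keratinocytes and fibroblasts, IP-10 is quantified by ELISA at 24 h after dosing. SRB staining of parallel wells monitors overt toxicity. Curves are fitted both directions against DMSO.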

[8] = BSK_KF3CT_SRB: Viability Assessment in the BioMAP Diversity Plus: KF3CT Assay (AID 2283069); conditions: primary human keratinocytes with fibroblasts;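 also: total protein by sulforhodamine B staining as a cytotoxicity measure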
Summary of the method: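 SRB read-out at 560 nm (0.1% stain, TCA-fixed cells) gauges overt cytotoxicity in a human skin keratinocyte–fibroblast co-culture 24 h post-dosing. Signal change was fitted bidirectionally relative to DMSO control.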

[9] = read-out: Interleukin-1 alpha (IL1a), IL1A (gene 3552); experiment: BSK_KF3CT_IL1a: BioMAP Diversity Plus: KF3CT Assay for Interleukin-1 alpha (IL1a) Biomarker Activity (AID 2283070); conditions: primary human keratinocytes with fibroblasts; actives raise or lower the signal
Summary of the method: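 Primary skin co-culture (keratinocytes, foreskin fibroblasts), 24 h exposure; ELISA for IL-1a; bidirectional curve fit vs DMSO.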

[10] = read-out: TIMP metallopeptidase inhibitor 2 (TIMP2), TIMP2 (gene 7077); experiment: BSK_KF3CT_TIMP2: BioMAP Diversity Plus: KF3CT Assay for TIMP metallopeptidase inhibitor 2 (TIMP2) Biomarker Activity (AID 2283071); conditions: primary human keratinocytes with fibroblasts; actives raise or lower the signal
Summary of the method: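 ELISA readout of TIMP-2 in keratinocyte plus foreskin fibroblast co-cultures (human skin primary cells), 24 h post-dose. Gain or loss of signal fitted relative to DMSO.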

[11] = read-out: Transforming growth factor beta 1 (TGFb1), TGFB1 (gene 7040); experiment: BSK_KF3CT_TGFb1: BioMAP Diversity Plus: KF3CT Assay for Transforming growth factor beta 1 (TGFb1) Biomarker Activity (AID 2283072); conditions: primary human keratinocytes with fibroblasts; actives raise or lower the signal
Summary of the method: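 Read-out: ELISA for TGF-b1 in keratinocyte/foreskin fibroblast human skin co-culture, 24 h after dosing; bidirectional curve fit vs DMSO baseline; gain or loss of signal scored.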

[12] = read-out: C-C motif chemokine 2 (Homo sapiens) (UniProt P13500); experiment: BSK_KF3CT_MCP1: BioMAP Diversity Plus: KF3CT Assay for Monocyte Chemoattractant Protein 1 (MCP1/CCL2) Biomarker Activity (AID 2283073); conditions: primary human keratinocytes with fibroblasts; actives raise or lower the signal
Summary of the method: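 ELISA read-out of MCP-1, 24 h post-dose, in primary human skin keratinocytes co-cultured with fibroblasts. Parallel SRB staining monitors cytotoxicity; changes fitted both directions relative to DMSO.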

[13] = read-out: Matrix Metallopeptidase 9 (MMP9), MMP9 (gene 4318); experiment: BSK_KF3CT_MMP9: BioMAP Diversity Plus: KF3CT Assay for Matrix Metallopeptidase 9 (MMP9) Biomarker Activity (AID 2283074); conditions: primary human keratinocytes with fibroblasts; actives raise or lower the signal;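 as to AC50: MMP9 protein level quantified by ELISA in the co-culture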
Summary of the method: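 ELISA read-out of MMP-9 at 24 h post-dosing in a co-culture of human skin keratinocytes and foreskin fibroblasts. Gain or loss of signal was fitted in both directions against DMSO.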

[14] = read-out: urokinase plasminogen activator (uPA), PLAU (gene 5328); experiment: BSK_KF3CT_uPA: BioMAP Diversity Plus: KF3CT Assay for urokinase plasminogen activator (uPA) Biomarker Activity (AID 2283075); conditions: primary human keratinocytes with fibroblasts; actives raise or lower the signal
Summary of the method: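 Skin co-culture (keratinocytes + foreskin fibroblasts), human primary; 24 h post-dose; uPA by ELISA; gain/loss fit vs DMSO baseline.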

[15] = read-out: CD40, CD40 (gene 958); experiment: BSK_LPS_CD40: BioMAP Diversity Plus: LPS Assay for CD40 Biomarker Activity (AID 2283076); conditions: primary human HUVEC with PBMC; actives raise or lower the signal
Summary of the method: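 In the LPS system of human endothelial cells with peripheral blood mononuclear cells, CD40 levels were read by ELISA 24 h post-treatment. Signal changes in either direction were fitted against the DMSO baseline, with parallel SRB protein staining.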

[16] = read-out: E-selectin (Homo sapiens) (UniProt P16581); experiment: BSK_LPS_Eselectin: BioMAP Diversity Plus: LPS Assay for Eselectin Biomarker Activity (AID 2283077); conditions: primary human HUVEC with PBMC; actives raise or lower the signal
Summary of the method: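 E-selectin ELISA on LPS-stimulated endothelial cell/PBMC co-cultures, read 24 h post-treatment; gains and losses fitted against DMSO. Parallel SRB staining (0.1% SRB after 10% TCA fixation, 560 nm) flags overt cytotoxicity.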

[17] = read-out: Interleukin-8 (IL8), CXCL8 (gene 3576); experiment: BSK_LPS_IL8: BioMAP Diversity Plus: LPS Assay for Interleukin-8 (IL8) Biomarker Activity (AID 2283078); conditions: primary human HUVEC with PBMC; actives raise or lower the signal
Summary of the method: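 ELISA read-out of IL-8 after 24 h chemical treatment of LPS-activated endothelial/PBMC human primary co-cultures. Changes either up or down relative to DMSO; overt cytotoxicity checked by sulforhodamine B staining in parallel wells.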

[18] = read-out: Interleukin-1 alpha (IL1a), IL1A (gene 3552); experiment: BSK_LPS_IL1a: BioMAP Diversity Plus: LPS Assay for Interleukin-1 alpha (IL1a) Biomarker Activity (AID 2283080); conditions: primary human HUVEC with PBMC; actives raise or lower the signal
Summary of the method: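 Readout is IL-1a level by ELISA, 24 h post-dose, fitted as gain or loss relative to DMSO. System: LPS-activated human primary co-culture of vascular endothelium and peripheral blood mononuclear cells, with parallel SRB total-protein cytotoxicity.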

[19] = read-out: Plasminogen activator inhibitor-1 (PAI1), SERPINE1 (gene 5054); experiment: BSK_hDFCGF_PAI1: BioMAP Diversity Plus: hDFCGF Assay for Plasminogen activator inhibitor-1 (PAI1) Biomarker Activity (AID 2283066); conditions: primary human foreskin fibroblasts; actives raise or lower the signal
Summary of the method: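 ELISA readout of PAI-1 from primary human skin fibroblast cultures, 24 h after compound addition. Gain or loss of signal was fitted bidirectionally against DMSO baseline.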

[20] = BSK_LPS_SRB: Viability Assessment in the BioMAP Diversity Plus: LPS Assay (AID 2283079); conditions: primary human HUVEC with PBMC;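 also: total protein by sulforhodamine B absorbance as a cytotoxicity measure; measured one day after compound addition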
Summary of the method: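 SRB viability endpoint: cells fixed with 10% TCA, stained with 0.1% SRB, read at 560 nm, 24 h post-dose. HUVEC/PBMC co-culture; signal change in either direction scored relative to DMSO.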

Measured: AC50

Chain of E-selectin (Homo sapiens) (P16581 whole entry, looked up): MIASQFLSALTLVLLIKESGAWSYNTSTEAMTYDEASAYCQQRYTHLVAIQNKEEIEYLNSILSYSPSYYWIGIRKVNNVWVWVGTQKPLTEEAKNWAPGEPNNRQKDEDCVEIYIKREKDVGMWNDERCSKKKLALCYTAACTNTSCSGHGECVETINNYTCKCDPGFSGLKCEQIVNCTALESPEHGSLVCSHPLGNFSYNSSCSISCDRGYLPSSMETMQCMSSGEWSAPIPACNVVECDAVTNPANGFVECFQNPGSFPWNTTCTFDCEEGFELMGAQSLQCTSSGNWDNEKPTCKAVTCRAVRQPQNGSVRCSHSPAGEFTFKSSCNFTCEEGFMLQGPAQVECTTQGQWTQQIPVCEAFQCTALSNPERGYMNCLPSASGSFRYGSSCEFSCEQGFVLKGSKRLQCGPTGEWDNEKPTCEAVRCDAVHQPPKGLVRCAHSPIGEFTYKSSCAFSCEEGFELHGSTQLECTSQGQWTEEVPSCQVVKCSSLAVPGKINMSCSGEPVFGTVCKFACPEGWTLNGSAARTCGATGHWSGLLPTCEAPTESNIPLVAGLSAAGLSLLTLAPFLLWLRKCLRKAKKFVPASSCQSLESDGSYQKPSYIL

COC(=O)[C@H]1[C@H]2C[C@@H]3c4[nH]c5cc(OC)ccc5c4CCN3C[C@H]2C[C@@H](OC(=O)c2cc(OC)c(OC)c(OC)c2)[C@@H]1OC
active: [15] 23.5 µM | [18] 22.6 µM
not listed: [19] | [20]
inactive: all other assays above

O=C1NC(=O)C(c2ccccc2)(c2ccccc2)N1
not listed: [20]
inactive: all other assays above

CC1=C(C)S(=O)(=O)CCS1(=O)=O
active: [15] 4.33 µM
not listed: [20]
inactive: all other assays above

NC(=Nc1ccccc1)Nc1ccccc1
active: [4] 3.71 µM
not listed: [3]
inactive: all other assays above

C#CC(O)C(CC)CCCC (configuration not stated)
not listed: [20]
inactive: all other assays above

CN(C)CCCN1c2ccccc2Sc2ccc(Cl)cc21
active: [1] 31.9 µM | [3] 31.1 µM | [4] 31.5 µM | [5] 24.7 µM | [19] 31.9 µM | [6] 35.4 µM | [7] 30.8 µM | [8] 31.6 µM | [9] 31 µM | [11] 33.2 µM | [13] 31.6 µM | [14] 30.3 µM | [15] 25.3 µM | [17] 23.9 µM | [20] 24.9 µM
inactive: [10] | [12] | [16]

Cc1c(C)c2c(c(C)c1O)CCC(C)(COc1ccc(CC3SC(=O)NC3=O)cc1)O2 (configuration not stated)
active: [1] 19.2 µM | [3] 20 µM | [4] 24.8 µM | [5] 11.8 µM | [19] 8.87 µM | [6] 14.1 µM | [7] 11.3 µM | [8] 13.8 µM | [9] 29.5 µM | [10] 20 µM | [11] 20.9 µM | [12] 15.1 µM | [13] 12.7 µM | [14] 12 µM | [15] 28.7 µM | [16] 30.3 µM | [17] 32.1 µM | [18] 32.7 µM

C/C=C/C=C/C(=O)O
not listed: [12]
inactive: all other assays above

NCCOCCOCCN
not listed: [19] | [20]
inactive: all other assays above
